Consider eight molecules from PubChem BioAssay (NCI).

Among the test systems are HCT-15 colon; SNB-75 CNS; SNB-19 CNS; U251 CNS; PC-3 prostate; SK-MEL-5 melanoma; UACC-62 melanoma; LOX IMVI melanoma; SK-MEL-28 melanoma; SK-MEL-2 melanoma; EKVX NSCLC; UO-31 renal; TK-10 renal; ACHN renal; CAKI-1 renal; A498 renal; CCRF-CEM leukemia; MOLT-4 leukemia; SN12C renal.
Test in all cases: NCI-60 one-dose screen, 48 h (100 = growth as untreated, 0 = no growth, -100 = all killed)
Common to all, as to settings: 10 µM unless noted

About 83,000 compounds went through this panel and 20% of them were active in at least one assay; those are over-represented in the sample as a whole.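 Treatment: one concentration, 48 hours, 96-well format. Scoring: percent growth, with anything below 10 considered active.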 Values without a mark were called inactive. Calls of active or inactive are those of the source.

In the case of `CC(C)(C)OC(=O)N1C/C(=C\c2ccoc2)C(=O)/C(=C/c2ccoc2)C1`, the growth was 99.6% with HCT-15 colon; 77% with SNB-75 CNS; 96.5% in the assay with SNB-19 CNS; 88.2% in the assay with U251 CNS; 89.5% in the assay with PC-3 prostate; 99.8% with SK-MEL-5 melanoma. In addition, the growth was 88.3% with UACC-62 melanoma; 90.7% in the assay with LOX IMVI melanoma; 102% with SK-MEL-28 melanoma; 96.4% with SK-MEL-2 melanoma; 102% in the assay on EKVX NSCLC; 74.2% in the assay on UO-31 renal. Also, the growth with TK-10 renal was 94.8%; with ACHN renal, 99.6%; in the assay with CAKI-1 renal it was 82.5%; with A498 renal, 74.1%; in the assay on CCRF-CEM leukemia it was 16.5%; with MOLT-4 leukemia, 76.1%.

Consider `COc1ccc(-c2cnc(N)nc2-c2ccc(OC)cc2O)cc1`, for which the growth was 101% with HCT-15 colon; 91.5% with SNB-75 CNS; 99.6% in the assay with SNB-19 CNS; 92.2% in the assay with U251 CNS; 92% with PC-3 prostate; 104% with SK-MEL-5 melanoma. The growth with UACC-62 melanoma was 93.4%; in the assay with LOX IMVI melanoma, 86.1%; with SK-MEL-28 melanoma, 104%; with SK-MEL-2 melanoma it was 112%; in the assay on EKVX NSCLC it was 96.8%; in the assay on SN12C renal, 98.5%. The growth is 70.2% in the assay with UO-31 renal; 99.1% with TK-10 renal; 87.9% in the assay with ACHN renal; 86.5% with CAKI-1 renal; 99.8% in the assay on A498 renal; 82.4% with CCRF-CEM leukemia. The growth with MOLT-4 leukemia is 77.2%.

For the molecule `CCN1C(=O)/C(=c2\sc3n(c2=O)NC2C(N=3)N(CC)C(=O)N2CC)c2ccccc21` (centres undefined), the growth in the assay on HCT-15 colon was 33.7%; in the assay on SNB-75 CNS, 7.11% (active); in the assay with SNB-19 CNS, 50.8%; in the assay with U251 CNS, 33.4%; in the assay with PC-3 prostate it was 29.6%; with SK-MEL-5 melanoma it was 30.9%. The growth with UACC-62 melanoma was 43.9%; in the assay on LOX IMVI melanoma it was 55.4%; in the assay with SK-MEL-28 melanoma it was 55.5%; in the assay on SK-MEL-2 melanoma, 65.8%; in the assay on EKVX NSCLC it was 60.4%; with SN12C renal it was 43.8%. Moreover, the growth in the assay on UO-31 renal is 48.9%; in the assay on TK-10 renal, 83.3%; with ACHN renal, 49.3%; with CAKI-1 renal, 42.1%; with A498 renal, -17.8% (active); in the assay on MOLT-4 leukemia, 58.9%.

`O=C(Cc1ccc(/C=C/C(=O)c2ncc[nH]2)cc1)Nc1ccc(C(F)(F)F)cc1`: the growth was -51.6% (active) in the assay on HCT-15 colon; 43.6% in the assay with SNB-75 CNS; 15.3% in the assay on SNB-19 CNS; -88.8% (active) with U251 CNS; 36.6% in the assay on PC-3 prostate; 47.7% in the assay with SK-MEL-5 melanoma. In addition, the growth was 46.5% with UACC-62 melanoma; -80% (active) in the assay on LOX IMVI melanoma; 67.3% in the assay on SK-MEL-28 melanoma; 100% in the assay with SK-MEL-2 melanoma; 71.8% in the assay with EKVX NSCLC; 29.5% in the assay with SN12C renal. Also, the growth with UO-31 renal is -41.7% (active); with TK-10 renal it was 87.5%; in the assay on ACHN renal it was 56%; with CAKI-1 renal it was 68.7%; in the assay on CCRF-CEM leukemia, -9.03% (active); with MOLT-4 leukemia it was 6.36% (active).

As for `Fc1ccccc1CSc1ncnc2nc[nH]c12`, the growth in the assay on HCT-15 colon is 114%; with SNB-75 CNS it was 105%; in the assay on SNB-19 CNS it was 94.3%; in the assay with PC-3 prostate, 105%; in the assay on SK-MEL-5 melanoma, 105%; with UACC-62 melanoma it was 94.2%. Moreover, the growth is 96.4% with LOX IMVI melanoma; 112% in the assay on SK-MEL-28 melanoma; 86.6% in the assay on SK-MEL-2 melanoma; 113% in the assay with EKVX NSCLC; 101% in the assay with SN12C renal; 94.9% in the assay on UO-31 renal. Also, the growth was 142% with TK-10 renal; 107% in the assay on ACHN renal; 103% in the assay with CAKI-1 renal; 112% in the assay with A498 renal; 117% with CCRF-CEM leukemia; 92.3% in the assay on MOLT-4 leukemia.

As for `COc1ccc(Cc2nc3cc(OC)c(OC)cc3c(=O)[nH]2)cc1`, the growth with HCT-15 colon was 29.8%; with SNB-75 CNS, 107%; with SNB-19 CNS, 81.7%; with U251 CNS, 77.8%; in the assay with PC-3 prostate it was 86.4%; in the assay on SK-MEL-5 melanoma it was 90.8%. Besides, the growth in the assay with UACC-62 melanoma was 77.6%; in the assay with LOX IMVI melanoma, 61%; in the assay with SK-MEL-28 melanoma, 79.3%; in the assay on SK-MEL-2 melanoma it was 105%; in the assay on EKVX NSCLC, 105%; in the assay with SN12C renal, 67.9%. Further, the growth was 69.6% in the assay on UO-31 renal; 237% in the assay with TK-10 renal; 72.2% with ACHN renal; 95.7% in the assay with CAKI-1 renal; 122% with A498 renal; 80.7% in the assay with MOLT-4 leukemia.

On to `CC(C)NC(=O)N1C(=O)CCC1NNC(=O)c1ccc([N+](=O)[O-])cc1` (centres undefined), for which the growth with HCT-15 colon is 107%; in the assay with SNB-75 CNS it was 102%; in the assay with SNB-19 CNS it was 107%; in the assay with U251 CNS, 109%; in the assay on PC-3 prostate it was 107%; with SK-MEL-5 melanoma, 105%. The growth in the assay with UACC-62 melanoma is 98.1%; with LOX IMVI melanoma, 93.9%; with SK-MEL-28 melanoma, 98.4%; in the assay on SK-MEL-2 melanoma, 93.1%; with EKVX NSCLC it was 110%; in the assay with UO-31 renal, 92%. For the same molecule, the growth with TK-10 renal is 101%; in the assay with ACHN renal, 106%; in the assay on CAKI-1 renal, 100%; with MOLT-4 leukemia, 98.7%.

As to `COc1ccc(/C=C2\COc3ccc(-c4ccccc4)cc3C2=O)cc1O`, the growth is 19.6% in the assay on HCT-15 colon; 31.9% in the assay on SNB-75 CNS; 71.8% in the assay on SNB-19 CNS; 5.71% (active) with U251 CNS; 27.8% with PC-3 prostate; 32.3% with SK-MEL-5 melanoma. For the same molecule, the growth is 41% in the assay with UACC-62 melanoma; -13.5% (active) in the assay on LOX IMVI melanoma; 46.7% with SK-MEL-28 melanoma; -29.6% (active) in the assay with SK-MEL-2 melanoma; 105% with EKVX NSCLC; 30.8% in the assay with SN12C renal. Moreover, the growth was 40.6% in the assay with UO-31 renal; 67.7% in the assay on TK-10 renal; 47.3% with ACHN renal; 126% in the assay with CAKI-1 renal; 55.6% with A498 renal; -30.6% (active) with CCRF-CEM leukemia. In addition, the growth in the assay with MOLT-4 leukemia is -18.2% (active).
